In the library only some 11% were active in any assay of this set; here they are far more common.
Vaccinia mCherry: vaccinia inhibition (mCherry reporter); 310,000 tested, 0.63% active; Vaccinia virus mCherry reporter infection, fluorescence; Potency, µM (series often up to 36.5 µM), most hits filed as inhibitors; AID 720579; calls by dose curve; tested in A549 cells; also: nearly all actives have a fitted effect of over 35% in size
Pf growth 48h: P. falciparum growth inhibition at 48 hours (one generation); 310,000 tested, 5.9% active; P. falciparum luciferase growth in erythrocytes, 48 h; AID 504832; Potency, µM (highest dose often 28.7 µM), usual class: inhibitors
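Read-out is firefly luciferase luminescence from an integrated reporter in P. falciparum, so falling signal marks reduced parasite growth. Infected erythrocytes were at 2% hematocrit and 0.1% parasitemia (final) in Albumax-supplemented RPMI 1640.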
VACV Venus inh: inhibitors of vaccinia virus (Venus reporter); 330,000 tested, 0.46% active; AID 720580; Vaccinia virus Venus reporter expression, fluorescence; Potency, µM (top dose mostly 36.5 µM), hits mostly inhibitors; calls by dose curve; tested in A549 cells; also: nearly all actives have a fitted effect of over 30% in size
HCV inh: inhibitors of hepatitis C virus infection | Potency, µM (highest dose often 41.8 µM), usual class: inhibitors | AID 651820 | 340,000 tested, 3.4% active | Huh7.5.1 HCVcc-Cre infection, luciferase reporter, 44 h
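Whole-lifecycle infectious HCVcc-Cre system; cells 1,000/well, compound then virus (~0.5 moi) added 4 h after plating, 44 h culture. Luciferase read 15 sec following 15 min substrate incubation, room temp.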
NS1 inh: inhibitors of influenza NS1 protein function | Potency, µM (series often up to 46.1 µM) | 270,000 tested, 0.4% active | AID 2326; calls by dose curve; also: actives are rising curves; nearly all actives have a fitted effect of over 50% in size
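Read-out: OD600 growth recovery of NS1-expressing budding yeast. Cells grown overnight at 30C in -URA glucose medium, washed, resuspended and diluted 1:100 in 2% galactose assay medium, pH 6.0. Same strain lacking NS1 served as positive control.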
Pf growth 96h: inhibits malaria parasite growth, 96 h; P. falciparum luciferase reporter growth, 96 h; Potency, µM (highest dose often 28.7 µM), usual class: inhibitors; 320,000 tested, 6.9% active
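Parasite growth measured via integrated firefly luciferase reporter in P. falciparum. Infected erythrocytes at 2% hematocrit, 0.05% parasitemia final were treated 96 hours at 37 C under 5% CO2, and luminescence was read.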
Hits are given with their value; - = inactive; ? = inconclusive; . = not tested or not shown; [ ] = dose if it differs, or a comment. Unless noted, calls follow the shape of the dose curve; as a rule, active = well fitted inhibition curve with a large enough effect; inconclusive = small, poorly fitted or top-dose-only effect, or another doubt; inactive = no such curve, though single readings can be large or run the other way.

SMILES	Vaccinia mCherry	Pf growth 48h	VACV Venus inh	HCV inh	NS1 inh	Pf growth 96h
C/C=C/C(=O)OCC(=O)Nc1nc2ccc(C)cc2s1	.	.	?	-	-	10µM
O=C(COc1coc(CN2CCN(c3ccccc3)CC2)cc1=O)NC1CCCCC1	-	11.7µM	-	-	.	?
NC(=O)c1ccc[n+]([C@@H]2OC(COP(=O)([O-])OP(=O)(O)OCC3OC(n4cnc5c(N)ncnc54)C(OP(=O)(O)O)C3O)C(O)C2O)c1 (stereo not given in full)	-	.	-	.	.	.
CC(C)(C)CN1CCN(CC#Cc2ccccc2)CC1CCO (stereo not given)	.	-	.	-	-	?
COC(=O)[C@H](Cc1ccccc1)N(C)S(=O)(=O)c1cccc(S(=O)(=O)N(C)[C@@H](Cc2ccccc2)C(=O)OC)c1	-	-	-	-	-	10µM
O=C(CN1CCN(C(=O)c2ccccc2)CC1)Nc1cccc(S(=O)(=O)N2CCCC2)c1	-	?	-	-	.	?
CC12CCC(C(=O)NNc3ccccc3)(OC1=O)C2(C)C (stereo not given)	.	-	.	-	-	?
COc1cc(OC)cc(-c2nnc(SCC(=O)N3CCCCC3)o2)c1	-	-	-	-	-	-
COCCCN(C(=O)C(C)Oc1ccc(Br)cc1)c1c(N)n(Cc2ccccc2)c(=O)[nH]c1=O (stereo not given)	-	13µM	-	?	.	?
COc1ccc(CCNC(=O)C/C(C)=N/NC(=O)C2CCCCC2)cc1OC	-	-	-	-	-	8.3µM
CCCCn1nc2cc(C(=O)NC3CCc4ccccc43)ccc2c1OCC (stereo not given)	-	?	-	?	-	8.28µM
O=C(NNC(=S)Nc1ccc(Cl)c(Cl)c1)c1ccccn1	?	2.3µM	?	4.5µM	-	?
CCOc1ccc(CCNC(=O)c2ccc(CNS(=O)(=O)c3ccccc3)cc2)cc1OCC	-	?	-	?	-	8.3µM
O=C(CP(=O)(c1ccccc1)c1ccccc1)N/N=C/c1cc(Br)cc(Br)c1O	-	-	-	?	-	-
CCCCCCC1NC(C(=O)O)CS1 (stereo not given)	.	-	.	-	-	-
CCOc1ccc(OCC)c(NC(=O)C2CCCN(S(=O)(=O)c3cnc[nH]3)C2)c1 (stereo not given)	-	.	-	?	-	4.7µM
O=C1N=C(N2CCN(c3cccc4ccccc34)CC2)S/C1=C/c1cccs1	.	8.3µM	?	-	-	9.3µM
CC(C)c1nc(N2CCN(C(=O)c3ccccc3)CC2)c(C#N)c2c1COC(C)(C)C2	-	10.4µM	-	?	-	-
O=C(c1cc(-c2ccccn2)nc2c(Cl)cccc12)N1CCN(C(=O)C2CCCO2)CC1 (stereo not given)	.	-	?	-	-	.
C=CCn1c(SCC(=O)NCc2ccc3c(c2)OCO3)nnc1C1CCCCC1	-	-	-	-	-	-
COC(=O)C1C(=O)C2=C(CC1C)NC(C)=C(C(=O)OCCOc1ccccc1)C2c1ccc(C)o1 (stereo not given)	-	-	-	13µM	-	.
Cc1ccc(S(=O)(=O)N2CCOCC2)cc1C(=O)OCC(=O)c1ccc[nH]1	.	?	.	11µM	.	?
CCOc1ccccc1NC(=O)C1Cc2ccccc2CN1S(C)(=O)=O (stereo not given)	-	?	-	-	-	11.7µM
CN1CCN(Cc2c(O)ccc3occ(C(=O)c4ccccc4)c23)CC1	.	?	.	?	-	-
COc1cc(C(=O)Nc2nc3ccccc3[nH]2)ccc1OC(F)F	-	-	-	8.9µM	-	-
SMILES	Vaccinia mCherry	Pf growth 48h	VACV Venus inh	HCV inh	NS1 inh	Pf growth 96h
CC(=O)Nc1ccc(C(=O)N/N=C/c2ccc(F)cc2)cc1	.	-	.	-	.	?
CCO[C@H]1OC(C(=O)NCc2nc3ccccc3[nH]2)=C[C@@H](C2CCCCC2)[C@@H]1CCCO	-	?	-	-	-	9.28µM
O=C1c2ccccc2C(O)(Cc2ccccc2)N1Cc1ccco1 (stereo not given)	-	-	-	-	-	-
COc1ccc(CN2CCNC(=O)C2CC(=O)NCC2CCOCC2)c(F)c1 (stereo not given)	-	-	-	-	-	10µM
CCc1ccccc1NC(=O)C1CCCN(c2nn3c(=O)cc(C)nc3s2)C1 (stereo not given)	-	?	-	-	-	10µM
Cc1ccc(S(=O)(=O)Cc2ccc(C(=O)N3CCN(Cc4ccccc4)CC3)o2)cc1	.	?	.	-	?	-
Cc1noc(C)c1COc1ccc(C(=O)Nc2ccccc2)cc1	-	?	-	-	.	-
O=C(CSc1nnc(-c2ccc(O)cc2)n1Cc1ccco1)c1cccs1	.	-	.	-	-	-[5.75 µM]
COc1ccccc1NC(=O)Cn1cc(C#N)c2ccccc21	.	.	.	-	-	-
CC1(C)CC(=O)C2=C(C1)Nc1ccccc1NC2c1ccccc1F (stereo not given)	.	?	.	-	-	-
Clc1ccccc1/C=N/Nc1cc(N2CCOCC2)ncn1	-	-	-	-	-	8.28µM
COc1ccc(CCNC2CC(=O)N(CCc3ccc(OC)c(OC)c3)C2=O)cc1 (stereo not given)	.	.	-	-	-	4.7µM
O=C(CN1C(=O)COc2ccccc21)NCCN1CCOCC1	-	-	-	-	-	-
COc1ccc(CCNC(=O)C/C(C)=N/NC(=O)c2ccc(N)cc2)cc1OC	.	-	-	?	-	?
CC(C)c1cc(Br)ccc1OCCCN1C(=O)NC(C)(C)C1=O	.	.	.	13µM	-	-
O=c1[nH]c(CN2CCN(S(=O)(=O)/C=C/c3ccccc3)CC2)nc2cc(Cl)ccc12	?	?	11.2µM	-	-	?
Cc1ccc(C(=O)Nc2ccnc(-c3cccnc3)n2)cc1	.	-	.	?	.	-
CCOC(=O)C1=C(C)N(C)C(=O)NC1c1ccc2c(c1)OCO2 (stereo not given)	-	.	-	-	-	-
O=C(NCCc1ccccc1F)C1CC(=O)N(c2cccc(C(F)(F)F)c2)C1 (stereo not given)	-	.	-	-	.	.
Oc1ccc(/C=N/Nc2nc(-c3cccnc3)nc3ccccc23)c(O)c1	?	9.28µM	-	11.2µM	-	?
CCc1ccc(C(=O)c2cn(CC(=O)Nc3cccc(OC)c3)c3ccc(OC)cc3c2=O)cc1	-	12µM	-	.	.	2.9µM
Clc1ccc(-c2csc(N3CCC(c4ccccc4)C3)n2)cc1 (stereo not given)	-	-	-	-	-	-
O=C(O)CC/C(=N\Nc1ccc(S(=O)(=O)N2CCOCC2)cc1[N+](=O)[O-])c1cccs1	-	6.6µM	-	-	-	12µM
Cc1cccc(-n2cnc3cc([N+](=O)[O-])ccc32)c1	-	-	-	-	-	-
Cc1cccc2cc(CN(CCCO)C(=O)Nc3cccc(Cl)c3)c(=O)[nH]c12	.	?	-	-	-	-
CC(=O)N1CCCC(N2CCN(c3cccc(C(F)(F)F)c3)CC2)C1 (stereo not given)	.	-	.	-	-	?
Cc1c(NC(=O)c2ccc3c(c2)OCO3)cccc1-c1nc2ccccc2o1	-	-	-	?	-	-
CC1Cc2cc(/C(O)=C3/C(=O)C(=O)N(CCN4CCOCC4)C3c3ccc([N+](=O)[O-])cc3)ccc2O1 (stereo not given)	-	-	-	-	-	9.3µM
CCOC(=O)C1=C(CC)Nc2ccccc2N=C1NC(=O)CCNC(C)=O	-	-	-	-	.	-
Oc1ccc2ccccc2c1/C=N/Nc1nnc(-c2ncc[nH]2)c2ccccc12	.	2.6µM	.	3.2µM	-	.
